# Data as given in PubChem BioAssay.
# Active and inactive are the calls of the source.
# Legend:
# Albumin (Bos taurus) = Albumin (Bos taurus) (UniProt P02769); experiment: compounds binding labelled BSA control protein – biochemical, small-molecule microarray, Alexa647 label, 635/667 nm fluorescence, artefact control for SMM control protein annotation, profiling panel (AID 1118); conditions: BSA-A647 binding, fluorescence 635 nm, higher = more signal;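 also: score merges 667 nm emission intensity and signal-to-noise per printed compound spot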
# [1] = probe aXIP binding to arrayed compounds – biochemical, NeuroSMM set, 635/667 nm fluorescence, primary screen (AID 1119); conditions: small-molecule microarray, higher = more signal, called active from +8 up or from −8 down;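 also: probe is the protein aXip251-270 applied at 1 µg/mL to compound-printed slides; binding of probe to printed compounds measured as 667 nm fluorescence plus signal to noise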
# [2] = probe aNOTCH3 binding on compound microarray – biochemical, small-molecule microarray, 635/667 nm fluorescence, primary screen (AID 1120); conditions: higher = more signal;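 also: probe is a biotin-tagged antibody raised against NOTCH3 rather than NOTCH3 protein; score merges spot fluorescence near 667 nm with spot signal to noise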
# [3] = probe aNOTCH2 binding on compound microarray – biochemical, small-molecule microarray, 635/667 nm fluorescence, primary screen (AID 1121); conditions: higher = more signal;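 also: score merges feature fluorescence read at 667 nm with its signal to noise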
# [4] = target: Carbonic anhydrase 2 (Homo sapiens) (UniProt P00918); experiment: compounds binding carbonic anhydrase 2 – biochemical, small-molecule microarray, Alexa647-labelled CAII, profiling panel (AID 1122); conditions: CAII-A647 binding fluorescence, higher = more signal
# [5] = COS7 lysate on small-molecule microarray, probe aHis, 635 nm (AID 1123); conditions: COS7 cell lysate, fluorescence, higher = more signal;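 also: z-score combines 667nm fluorescence intensity with signal-to-noise per printed compound spot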
# [6] = probe aLAP1 signal on lysate-treated microarray – cell lysate, small-molecule microarray, COS7 lysate, primary screen (AID 1124); conditions: probe aLAP1, fluorescence, higher = more signal;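 also: lysate comes from COS7 cells expressing LAP1 and is applied at 0.3 µg/mL; score merges spot fluorescence near 667 nm with signal-to-noise over triplicate slides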
# Sam68 (KHDRBS1) = experiment: compounds binding KHDRBS1 protein – biochemical, small-molecule microarray, 635 nm fluorescence, primary screen (AID 1125); conditions: higher = more signal;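 also: score merges 667 nm channel intensity with signal to noise over triplicate slides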
# [7] = test system: Chordin-like protein 2 (CHRDL2); experiment: compounds binding chordin-like 2 – biochemical, small-molecule microarray, 635 nm fluorescence, primary screen (AID 1126); conditions: fluorescence 635 nm, higher = more signal;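 also: printed compound slides probed with Chrdl2 protein at 4 µg/mL for 1 h at 4 C; score merges 667 nm emission intensity with signal to noise over three replicate slides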
# [8] = target: Concanavalin-A (Canavalia ensiformis) (UniProt P02866); experiment: compounds binding concanavalin A lectin – biochemical, small-molecule microarray, Alexa647 label, 635 nm, artefact control for SMM control protein annotation, primary screen (AID 1127); conditions: ConA-A647 binding fluorescence, higher = more signal;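 also: z combines 667 nm emission intensity with signal-to-noise across three replicate slides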
# [9] = compounds binding Alexa647 anti-His antibody – biochemical, small-molecule microarray, 635 nm fluorescence, artefact control for SMM control protein annotation, primary screen (AID 1128); conditions: higher = more signal;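 also: score merges feature fluorescence with signal-to-noise for each printed compound spot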
# [10] = test system: Human papillomavirus type 1a E7 protein (residues 1-88); experiment: HPV1a E7 small-molecule binders, primary screen, biochemical, small-molecule microarray, residues 1-88, 635 nm (AID 1129); conditions: small-molecule microarray binding, fluorescence 635 nm; higher = more signal
# [11] = target: Focal adhesion kinase 1 (Homo sapiens) (UniProt Q05397); experiment: PTK2 protein binding on printed compound slides – biochemical, small-molecule microarray, 635/667 nm fluorescence, BSA, DTT, primary screen (AID 1130); conditions: 635 nm fluorescence, higher = more signal;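 also: composite of spot emission at 667 nm and signal to noise over triplicate slides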
# [12] = test system: Fibrinogen (Alexa647-labelled); experiment: Alexa647-fibrinogen binding to printed small molecules – biochemical, small-molecule microarray, 635/667 nm fluorescence, artefact control for SMM control-protein annotation, profiling panel (AID 1131); conditions: fibrinogen-A647 binding fluorescence, higher = more signal;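 also: z-score merges 667 nm fluorescence with per-spot signal-to-noise over triplicate slides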
# [13] = target: Follistatin (Homo sapiens) (UniProt P19883); experiment: FST protein binding to printed compounds – biochemical, small-molecule microarray, 635/667 nm fluorescence, primary screen (AID 1132); conditions: 635 nm fluorescence, higher = more signal
# [14] = target: Fibroblast growth factor 2 (Homo sapiens) (UniProt P09038); experiment: basic fibroblast growth factor binding to printed compounds – biochemical, small-molecule microarray, 635/667 nm fluorescence, primary screen (AID 1133); conditions: FGF2, fluorescence 635/667, higher = more signal
# [15] = JC-1 mitochondrial potential readout, lung cancer cells – cell-based, A549, JC-1 fluorescence, basal, 24 h, 100 nL, profiling panel (AID 1138); conditions: higher = more signal;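 also: A549 lung adenocarcinoma cells under basal conditions with no added stimulus; test concentration not given here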
# Lefty1 = Lefty1 protein binding to printed compounds – biochemical, small-molecule microarray, 635/667 nm fluorescence, primary screen (AID 1139); conditions: fluorescence 635/667, higher = more signal
# [16] = test system: wheat germ agglutinin (Triticum aestivum), Alexa647-labelled; experiment: Alexa647-WGA lectin binding to printed small molecules – biochemical, small-molecule microarray, 635/667 nm fluorescence, artefact control for SMM control-protein annotation, profiling panel (AID 1140); conditions: WGA-A647 binding, 635 nm fluorescence, higher = more signal;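 also: score merges 667 nm feature emission with signal to noise over triplicate slides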
# [17] = target: Luciferin 4-monooxygenase (Photinus pyralis) (UniProt P08659); experiment: inhibition of purified Photinus pyralis luciferase – biochemical, luminescence, purified enzyme, 2006 set, primary screen (AID 1141); conditions: purified firefly luciferase, SteadyGlo luminescence, 30 min; higher = more signal, called active from +8 up or from −8 down;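 also: cell-free assay with purified firefly luciferase at 100 ng per well in PBS; test concentration not given here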
# Sequence of Luciferin 4-monooxygenase (Photinus pyralis) (P08659 whole entry, looked up): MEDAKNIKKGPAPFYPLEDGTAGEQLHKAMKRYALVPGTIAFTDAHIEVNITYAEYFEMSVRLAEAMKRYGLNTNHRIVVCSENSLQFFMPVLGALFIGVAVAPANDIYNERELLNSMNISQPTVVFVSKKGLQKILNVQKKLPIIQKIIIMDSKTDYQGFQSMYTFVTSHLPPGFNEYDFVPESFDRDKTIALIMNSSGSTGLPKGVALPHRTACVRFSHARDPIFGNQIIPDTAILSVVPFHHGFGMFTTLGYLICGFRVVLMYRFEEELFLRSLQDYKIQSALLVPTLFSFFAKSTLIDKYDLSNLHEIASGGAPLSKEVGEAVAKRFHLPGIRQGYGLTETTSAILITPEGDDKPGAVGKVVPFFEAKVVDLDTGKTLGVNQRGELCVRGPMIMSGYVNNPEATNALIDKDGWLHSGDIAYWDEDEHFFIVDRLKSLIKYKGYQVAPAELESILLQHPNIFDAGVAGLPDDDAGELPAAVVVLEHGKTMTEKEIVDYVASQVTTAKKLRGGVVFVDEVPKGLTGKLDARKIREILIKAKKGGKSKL
# Sequence of Concanavalin-A (Canavalia ensiformis) (P02866 whole entry, looked up): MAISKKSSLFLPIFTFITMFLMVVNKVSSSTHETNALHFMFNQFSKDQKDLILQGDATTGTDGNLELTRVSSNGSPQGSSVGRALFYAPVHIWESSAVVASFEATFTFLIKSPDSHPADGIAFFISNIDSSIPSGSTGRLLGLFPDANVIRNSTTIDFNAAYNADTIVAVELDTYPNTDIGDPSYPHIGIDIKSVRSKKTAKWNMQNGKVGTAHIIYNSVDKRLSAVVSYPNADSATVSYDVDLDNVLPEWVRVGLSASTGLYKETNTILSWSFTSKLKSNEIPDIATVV
# Sequence of Focal adhesion kinase 1 (Homo sapiens) (Q05397 whole entry, looked up): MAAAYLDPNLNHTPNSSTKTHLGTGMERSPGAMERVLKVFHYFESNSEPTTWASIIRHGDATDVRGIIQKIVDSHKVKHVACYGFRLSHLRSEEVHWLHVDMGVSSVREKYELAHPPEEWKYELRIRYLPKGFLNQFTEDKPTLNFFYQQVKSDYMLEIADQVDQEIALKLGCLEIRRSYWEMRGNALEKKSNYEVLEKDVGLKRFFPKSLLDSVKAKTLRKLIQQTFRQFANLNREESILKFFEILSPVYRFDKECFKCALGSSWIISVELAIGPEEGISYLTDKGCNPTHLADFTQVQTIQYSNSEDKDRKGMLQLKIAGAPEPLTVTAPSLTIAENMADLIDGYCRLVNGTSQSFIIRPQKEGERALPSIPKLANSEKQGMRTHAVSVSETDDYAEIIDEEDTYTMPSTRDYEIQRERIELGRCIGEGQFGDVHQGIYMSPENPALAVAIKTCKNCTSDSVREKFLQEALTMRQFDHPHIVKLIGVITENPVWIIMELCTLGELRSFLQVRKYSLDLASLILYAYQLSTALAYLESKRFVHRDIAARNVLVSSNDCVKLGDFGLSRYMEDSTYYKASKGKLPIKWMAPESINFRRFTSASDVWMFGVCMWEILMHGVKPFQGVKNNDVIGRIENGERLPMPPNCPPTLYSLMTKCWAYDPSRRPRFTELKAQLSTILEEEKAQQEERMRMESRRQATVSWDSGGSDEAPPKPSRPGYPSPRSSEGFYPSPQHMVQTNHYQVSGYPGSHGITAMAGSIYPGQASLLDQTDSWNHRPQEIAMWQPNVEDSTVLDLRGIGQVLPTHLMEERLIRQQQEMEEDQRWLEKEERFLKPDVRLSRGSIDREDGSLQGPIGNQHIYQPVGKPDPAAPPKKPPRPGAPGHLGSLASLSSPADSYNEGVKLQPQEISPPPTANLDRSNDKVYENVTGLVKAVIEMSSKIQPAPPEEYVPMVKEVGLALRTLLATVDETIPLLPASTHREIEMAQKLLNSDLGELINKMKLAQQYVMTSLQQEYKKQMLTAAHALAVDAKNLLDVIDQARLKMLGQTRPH
# Sequence of Albumin (Bos taurus) (P02769 whole entry, looked up): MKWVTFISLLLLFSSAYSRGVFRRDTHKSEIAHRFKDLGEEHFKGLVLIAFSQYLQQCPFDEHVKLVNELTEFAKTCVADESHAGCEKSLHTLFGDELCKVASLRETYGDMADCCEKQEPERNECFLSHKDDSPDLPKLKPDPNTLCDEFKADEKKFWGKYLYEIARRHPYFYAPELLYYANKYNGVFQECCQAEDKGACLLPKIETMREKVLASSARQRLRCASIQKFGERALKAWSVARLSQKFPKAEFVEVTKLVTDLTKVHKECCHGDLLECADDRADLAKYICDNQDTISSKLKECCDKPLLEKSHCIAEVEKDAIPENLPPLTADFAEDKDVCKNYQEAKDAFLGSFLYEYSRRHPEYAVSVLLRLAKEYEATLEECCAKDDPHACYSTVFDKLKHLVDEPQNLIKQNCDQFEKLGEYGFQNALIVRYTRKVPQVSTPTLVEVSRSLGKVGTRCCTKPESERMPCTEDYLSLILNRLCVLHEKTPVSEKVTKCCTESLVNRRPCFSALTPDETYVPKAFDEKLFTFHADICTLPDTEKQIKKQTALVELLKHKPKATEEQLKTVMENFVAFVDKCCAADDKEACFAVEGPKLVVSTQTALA
# Sequence of Fibroblast growth factor 2 (Homo sapiens) (P09038 whole entry, looked up): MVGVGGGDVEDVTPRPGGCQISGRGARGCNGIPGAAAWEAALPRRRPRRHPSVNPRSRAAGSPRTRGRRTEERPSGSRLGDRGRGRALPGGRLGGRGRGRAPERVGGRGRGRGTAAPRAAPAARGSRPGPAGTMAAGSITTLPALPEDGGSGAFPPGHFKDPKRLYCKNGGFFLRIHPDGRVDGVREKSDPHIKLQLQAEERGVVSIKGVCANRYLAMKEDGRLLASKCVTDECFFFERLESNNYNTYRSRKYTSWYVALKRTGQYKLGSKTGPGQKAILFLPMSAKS
# Sequence of Follistatin (Homo sapiens) (P19883 whole entry, looked up): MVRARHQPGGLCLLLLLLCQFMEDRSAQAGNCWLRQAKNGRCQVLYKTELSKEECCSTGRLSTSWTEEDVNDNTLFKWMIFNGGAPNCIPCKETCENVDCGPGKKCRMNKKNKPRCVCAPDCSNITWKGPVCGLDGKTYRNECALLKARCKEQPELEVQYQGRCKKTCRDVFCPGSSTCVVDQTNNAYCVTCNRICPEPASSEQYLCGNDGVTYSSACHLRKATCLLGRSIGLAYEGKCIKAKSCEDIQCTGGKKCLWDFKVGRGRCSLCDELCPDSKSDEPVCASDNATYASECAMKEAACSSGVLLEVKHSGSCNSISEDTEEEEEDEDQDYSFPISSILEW
SMILES,composite z-score (Albumin (Bos taurus)),composite Z-score [1],composite z-score [2],composite z-score [3],composite z-score [4],composite z-score [5],composite z-score [6],composite z-score (Sam68 (KHDRBS1)),composite z-score [7],composite z-score [8],composite z-score [9],composite z-score [10],composite z-score [11],composite z-score [12],composite z-score [13],composite z-score [14],z-score [15],composite z-score (Lefty1),composite z-score [16],z-score [17]
COCCOC(=O)N1C(=O)[C@@]2(c3cc(C#CCCO)ccc31)[C@H](c1ccc(O)cc1)N1[C@H](c3ccccc3)[C@H](c3ccccc3)OC(=O)[C@H]1[C@@H]2C(=O)N1CCN(c2ncccn2)CC1,0.435,0.982 (inactive),1.28,0.51,0.183,2.92,0.782,1.29,0.677,1.16,1.34,1.25,1.26,0.959,1,0.986,0.00649,0.883,0.932,0.832 (inactive)
COCCOC(=O)N1C(=O)[C@@]2(c3cc(C#CCCO)ccc31)[C@H](c1ccc(OCCO)cc1)N1[C@H](c3ccccc3)[C@H](c3ccccc3)OC(=O)[C@H]1[C@@H]2C(N)=O,0.482,0.606 (inactive),-0.0117,-0.0567,0.588,1.93,-0.591,1.29,0.437,1.17,1.3,1.2,0.711,0.837,1.04,0.752,-0.212,0.496,0.694,-1.77 (inactive)
O=C(CS)NCCCCCNC(=O)[C@@H]1C[C@@H]2C(=O)NCC(=O)N2[C@@H]1c1cccc(OCCO)c1,0.57,0.498 (inactive),-0.162,-0.125,0.179,1.61,0.783,0.459,0.656,0.324,3.09,-0.0552,1.8,0.0984,1.25,0.817,1.12,0.106,0.502,-2.27 (inactive)
CCCCCCCCCCC(O)C1C=CC2C(=O)NC(=O)C2N1Nc1ccc(Cl)cc1Cl (stereo not given),0.145,-0.383 (inactive),-0.0288,-0.077,0.442,1.66,0.192,-0.0789,0.0425,0.248,0.997,0.186,0.459,0.331,-0.184,-0.942,-0.863,-1.14,0.117,-0.836 (inactive)
C[N+](C)(C)CCCC[C@@H]1NC(=O)[C@@H]2C[C@H](C(=O)NCCCCCN)[C@H](c3ccc(O)cc3)N2C1=O,0.877,1.01 (inactive),0.363,0.154,0.72,1.53,1.02,1.19,0.248,1.15,2.08,1.05,0.0992,0.927,1.4,1.8,0.962,1.64,0.87,-1.26 (inactive)
[N-]=[N+]=Nc1ccccc1C[C@]1(C(=O)NCc2ccccc2)N=C(c2ccc(OCCCO)cc2)O[C@H]1c1ccccc1N=[N+]=[N-],0.896,0.411 (inactive),0.555,-0.0211,0.676,2.63,0.458,1.06,-0.124,1.13,1.88,1.16,0.414,1,0.547,-0.165,1.08,0.376,0.824,-3.77 (inactive)
COCCCNC(=O)[C@@H]1c2ccccc2C(=O)N(Cc2ccccc2)[C@H]1c1ccc(CO)cc1,0.405,0.59 (inactive),0.235,0.13,0.787,1.48,1.1,0.814,0.634,0.458,1.67,1.01,-0.174,0.185,0.928,0.594,1.29,0.206,0.31,0.519 (inactive)
CN1C(=O)C2C=CC(C(O)c3c(F)cccc3Cl)N(NC(=O)OC(C)(C)C)C2C1=O (stereo not given),0.972,2.18 (inactive),-0.0362,0.109,0.572,2.75,0.67,1.22,-0.729,0.918,1.11,1.09,0.427,1.01,0.453,-0.174,0.584,-0.242,0.634,0.682 (inactive)
COc1ccc([Si](C)(C)[C@@H]2[C@@H](CCn3cc(CCO)nn3)O[C@]3(C(=O)N(Cc4cccc(N5C(=O)c6cccc7cccc5c67)c4)c4ccccc43)[C@H]2C)cc1,0.695,0.478 (inactive),0.0351,-0.14,0.224,1.01,0.222,1.29,-0.0468,0.833,1.18,1.16,0.321,0.556,1.16,0.672,-1.1,1.23,0.509,0.178 (inactive)
C#CCN1[C@H](/C=C/C2CC2)[C@H](Cc2ccccc2)OC(=O)[C@@H]1Cc1ccccc1,-0.159,-0.95 (inactive),-0.124,-0.0759,0.2,0.24,0.092,0.257,0.509,0.0816,0.924,0.743,0.229,0.884,0.578,0.242,3.8,0.536,-0.153,-0.373 (inactive)
